Gal4-VP16 FLuc: counter-screen for ROR gamma inhibitors: Gal4-VP16 reporter. Drosophila S2 Gal4-VP16 UAS-luciferase, luminescence, 20 h. Potency, µM (titrated, usually from 53.6 µM), hits mostly inhibitors. 310,000 compounds, 3.5% hits;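 note: Gal4-VP16 expression switched on by copper sulfate through the metallothionein promoter; nearly all actives have a fitted effect of over 50% in size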
BCR signal inh: blocks chronic active B-cell receptor signaling; ABC-DLBCL IkBa-CBG/CBR reporter, luminescence ratio, 4 h; 340,000 compounds, 0.05% hits; Potency, µM (highest dose often 46.1 µM), usual class: inhibitors; active = well fitted inhibition curve with a large enough effect in the signal ratio, with a control signal flat, not every such curve was filed as active; inconclusive = small, poorly fitted or top-dose-only effect, or effect the other way, or a change in a side signal; the % refers to the signal ratio
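TMD8 ABC-DLBCL cells carrying doxycycline-inducible green luciferase fused to IkappaBalpha plus unfused red luciferase were exposed to compounds (up to 46 uM) for 4 hrs at 37C. Activity came from the overlap-corrected green/red luminescence ratio.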
SW480 rereplic: induces DNA re-replication in SW480 colon adenocarcinoma cells; Potency, µM (series often up to 46.1 µM), hits mostly activators; 340,000 compounds, 1.8% hits; SW480 DNA re-replication, Hoechst DNA content imaging, 48 h; note: nearly all actives have a fitted effect of over 55% in size
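Per well, 250 cells were exposed to pinned compound for 48 hr. Nuclear DNA was visualised with Hoechst (40 min, 37 C) and total object intensity recorded by fluorescence scanning.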
MCF10A rerep: inducers of DNA re-replication in MCF 10A breast cells | MCF 10A DNA re-replication, Hoechst nuclear intensity, 48 h | 350,000 compounds, 2.9% hits | Potency, µM (top dose mostly 46.1 µM), most hits filed as activators; note: nearly all actives have a fitted effect of over 50% in size
Giardia kill: kills Giardia lamblia. AID 540267. activity change, % at 7.66 µM, hits read low. 340,000 compounds, 0.15% hits. Giardia lamblia trophozoite viability; in the data active = activity change below about -80%; inconclusive = between about -30% and that limit;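 note: parasites exposed to compound for two days anaerobically before the ATP read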
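Giardia lamblia trophozoites (100 cells/well) were incubated with compounds for 48 h at 37 deg C under anaerobic conditions. Viability was read as ATP content by one-step luminescence after 15-30 min at room temperature.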
RORgamma inh: ROR gamma (mouse) transcription inhibition. P51450. Drosophila S2 Gal4-RORgamma UAS-luciferase reporter, 20 h. Potency, µM (doses to about 53.6 µM), usual class: inhibitors. 310,000 compounds, 5.4% hits; note: nearly all actives have a fitted effect of over 60% in size
Target sequence (P51450 whole entry, looked up, the tested form may be a part): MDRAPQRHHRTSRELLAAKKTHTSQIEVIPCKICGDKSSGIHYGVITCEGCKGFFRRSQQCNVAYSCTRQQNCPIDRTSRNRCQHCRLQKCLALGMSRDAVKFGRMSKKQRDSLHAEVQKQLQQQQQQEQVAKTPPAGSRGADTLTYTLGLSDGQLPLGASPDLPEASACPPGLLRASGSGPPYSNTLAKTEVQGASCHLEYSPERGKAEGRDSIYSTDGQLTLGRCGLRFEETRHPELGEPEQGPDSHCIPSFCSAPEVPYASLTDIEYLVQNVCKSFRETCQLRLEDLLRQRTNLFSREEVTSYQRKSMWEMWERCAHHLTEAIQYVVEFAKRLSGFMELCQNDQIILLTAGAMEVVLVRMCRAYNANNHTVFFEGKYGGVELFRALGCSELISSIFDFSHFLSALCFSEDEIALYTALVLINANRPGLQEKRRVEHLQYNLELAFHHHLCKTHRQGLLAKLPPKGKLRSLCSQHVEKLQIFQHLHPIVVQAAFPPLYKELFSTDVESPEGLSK
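Using a luciferase readout, inhibitors were identified by reduced reporter activity in Drosophila cells coexpressing a copper-inducible Gal4–ROR gamma fusion and UAS-driven Photinus luciferase, incubated 20 hr after 700 uM copper sulfate.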
Large screens that a line does not name were inactive. An excerpt weighted towards active compounds, which were near 8.3% of everything screened. Unless noted, calls come from the whole dose curve; as a rule, active = well fitted curve in the direction sought with a large enough effect; inconclusive = small, poorly fitted or top-dose-only effect, or another doubt; inactive = no such curve, though single readings can be large; an effect the other way counts as inactive or inconclusive.

COCCS(=O)(=O)N(Cc1ccc(Br)cc1)[C@@H](C)C(=O)OC	none (no result: Gal4-VP16 FLuc, RORgamma inh)
COc1ccccc1C(=O)NC(=Nc1nc2ccccc2o1)NC(=O)c1ccccc1OC	Gal4-VP16 FLuc inconclusive, BCR signal inh inconclusive, SW480 rereplic inconclusive, RORgamma inh 0.79µM
N#C/C(=C\c1cccc(Oc2ccc(C(F)(F)F)cc2[N+](=O)[O-])c1)c1nc2ccccc2[nH]1	MCF10A rerep 18µM
COc1ccc(/C(C)=N/NC(=S)NCc2ccco2)cc1	Gal4-VP16 FLuc 5.6µM, BCR signal inh inconclusive, RORgamma inh 2.8µM
CC(=O)Nc1cccc(C(=O)N/N=C/c2ccc(F)cc2)c1	none
CC(C)NC(=O)C1CCCN(S(=O)(=O)c2cccc3nonc23)C1 (centres undefined)	none
Cc1cc(CNC(=O)Cc2ccc(F)cc2)c2ccccc2n1	BCR signal inh inconclusive
Cc1n[nH]c(=S)n1/N=C/c1ccc(OCc2ccc(Cl)cc2)cc1	BCR signal inh inconclusive, RORgamma inh 5.6µM
O=C(CSc1nnc(-c2ccco2)o1)c1ccc(O)cc1O	MCF10A rerep inconclusive
CC1CCC(C(C)C)C(OC(=O)C[n+]2cc(-c3ccc(Cl)cc3)n3c2CCCCC3)C1 (centres undefined)	Gal4-VP16 FLuc 10µM, BCR signal inh inconclusive, SW480 rereplic inconclusive, MCF10A rerep inconclusive
COc1ccc(-c2n[nH]c(=S)n2-c2ccc(C)cc2)cc1OC	Gal4-VP16 FLuc inconclusive, BCR signal inh inconclusive, RORgamma inh 15.8µM
CSc1nsc(SCC(=O)Nc2ccc(C(C)=O)cc2)n1	BCR signal inh inconclusive, SW480 rereplic inconclusive
O=C(O)c1ccc(Cl)cc1Cl	none (no result: BCR signal inh, SW480 rereplic, MCF10A rerep, Giardia kill)
COc1ccc(OC)c(N(C(=O)c2ccco2)C(C(=O)NC2CCCC2)c2cc(OC)c(OC)c(OC)c2)c1 (centres undefined)	none
CCCCC(O)(c1ccc(F)cc1)C(CN1CCOCC1)c1ccc(Cl)cc1 (centres undefined)	BCR signal inh inconclusive, SW480 rereplic inconclusive, MCF10A rerep 7.31µM, RORgamma inh inconclusive
S=c1sc2c(Cl)ncnc2n1-c1ccccc1	Gal4-VP16 FLuc inconclusive, BCR signal inh inconclusive, SW480 rereplic inconclusive, MCF10A rerep 2.1µM, RORgamma inh inconclusive
CCN(CC)c1ccc(/C=C(\C#N)c2ccccn2)cc1	Gal4-VP16 FLuc 7.08µM, BCR signal inh inconclusive, SW480 rereplic 14.6µM, MCF10A rerep 23.1µM, Giardia kill inconclusive, RORgamma inh 6.31µM
COc1ccccc1OCc1nnc(SCC(=O)N2CCCCC2)n1-c1ccccc1	none
CN(C(=O)COC(=O)Cc1ccc(Cl)cc1)C1CCCCC1	none (no result: Gal4-VP16 FLuc, RORgamma inh)
Cc1c(C)c2c(c(C)c1OC(=O)CCC(=O)O)CC[C@@](C)(CCC[C@H](C)CCC[C@H](C)CCCC(C)C)O2	none (no result: BCR signal inh, Giardia kill)
c1nc2n(n1)C1=C(CCCC1)C1(CCCCC1)N2	Gal4-VP16 FLuc inconclusive, RORgamma inh 2.5µM
CCN(CC(=O)Nc1ccccc1OC)C(=O)CSCC(=O)Nc1ccc(OC)cc1	none (no result: Gal4-VP16 FLuc, RORgamma inh)
COc1ccccc1CNC(=O)N1CCN(c2ccccc2Cl)CC1	MCF10A rerep inconclusive
CCOc1cc(/C=N/N=C(\N)c2nonc2N)cc(Br)c1OCc1cccc2ccccc12	Gal4-VP16 FLuc inconclusive, BCR signal inh inconclusive, SW480 rereplic inconclusive, MCF10A rerep inconclusive, RORgamma inh 13µM
CCC(C(=O)Nc1nccs1)(C(F)(F)F)C(F)(F)F	Gal4-VP16 FLuc 7.94µM, RORgamma inh 7.08µM
O=C(O)c1ccccc1SC1CC(=O)N(c2ccccc2)C1=O (centres undefined)	Gal4-VP16 FLuc 4µM, BCR signal inh inconclusive, SW480 rereplic inconclusive, MCF10A rerep inconclusive, RORgamma inh 13µM
CCOc1ccc(C2CC(=O)c3c([nH]c(C(=O)OC)c3C)C2)cc1OC (centres undefined)	none (no result: BCR signal inh)
Cc1ccc(/C=C2/SC(=S)N(CCCC(=O)Nc3cc([N+](=O)[O-])ccc3O)C2=O)cc1	Gal4-VP16 FLuc inconclusive, BCR signal inh inconclusive, SW480 rereplic inconclusive, RORgamma inh 7.94µM
COc1ccc(/C=N/Nc2cc(N3CCCC3)nc(N3CCCC3)n2)cc1	SW480 rereplic 9.2µM, MCF10A rerep 18µM, RORgamma inh 13µM
CN(CC(=O)Nc1ccccc1Cl)C(=O)c1ccccc1Sc1ccccc1C#N	none (no result: Gal4-VP16 FLuc, RORgamma inh)
COCCn1c(C)cc(C(=O)CN2C(=O)NC3(CCCCCCC3)C2=O)c1C	SW480 rereplic inconclusive, MCF10A rerep 11.6µM, RORgamma inh inconclusive
O=C(Nc1ccccc1)c1sc(N2CCOCC2)nc1-c1ccccc1	BCR signal inh inconclusive, RORgamma inh inconclusive
COc1ccc(-c2csc(NCc3ccco3)n2)cc1C	RORgamma inh inconclusive
CSc1ccc(COC(=O)c2cc([N+](=O)[O-])ccc2N2CCOCC2)cc1	BCR signal inh inconclusive, SW480 rereplic 0.058µM, MCF10A rerep inconclusive (no result: Gal4-VP16 FLuc, RORgamma inh)
Cc1cccc(N2CCN(S(=O)(=O)c3ccc(F)c(C(=O)Nc4ccc(C(C)C)cc4)c3)CC2)c1C	none (no result: Gal4-VP16 FLuc, SW480 rereplic, MCF10A rerep, Giardia kill, RORgamma inh)
CCC1=NN(C(=O)C(=O)NCCc2ccccc2)C(O)(C(F)(F)F)C1 (centres undefined)	Gal4-VP16 FLuc 1.8µM, RORgamma inh 0.63µM
CCCCN(CC)c1nc(C)nc2c1c(C)c(C)n2-c1c(C)cc(C)cc1C	Gal4-VP16 FLuc inconclusive, RORgamma inh 2.2µM (no result: BCR signal inh, SW480 rereplic, MCF10A rerep, Giardia kill)
Cc1ccc2cc(C#N)c(N3CCCC3)nc2c1C	SW480 rereplic 11µM, MCF10A rerep inconclusive
O=C(CNc1ccccc1)N/N=C/c1c(O)ccc2ccccc12	Gal4-VP16 FLuc 2.82µM, SW480 rereplic inconclusive, MCF10A rerep inconclusive, RORgamma inh 1.58µM
S=c1[nH]nc(-c2ccc(Br)cc2)n1-c1ccc2c(c1)OCCO2	RORgamma inh 0.4µM
CC(C)(C)n1nc2c(c1NC(=O)c1ccc(C(F)(F)F)cc1)CS(=O)(=O)C2	none
Cc1ccc2oc(=O)c(/C=C(\O)c3cccs3)nc2c1	Gal4-VP16 FLuc inconclusive, BCR signal inh inconclusive, MCF10A rerep inconclusive, RORgamma inh inconclusive
Cc1ccc(NC(=O)c2nc[nH]c2C(=O)N[C@@H](C)C(=O)OC(C)(C)C)cc1	Gal4-VP16 FLuc inconclusive, MCF10A rerep inconclusive, RORgamma inh 6.31µM
O=C(CC(=O)c1ccccc1O)c1ccc(F)cc1	Gal4-VP16 FLuc inconclusive, BCR signal inh inconclusive, SW480 rereplic inconclusive, MCF10A rerep inconclusive, RORgamma inh 14.1µM
O=C(CSc1nnc(COc2ccccc2)n1-c1ccccc1)c1cccs1	Gal4-VP16 FLuc inconclusive, SW480 rereplic inconclusive, MCF10A rerep inconclusive, RORgamma inh inconclusive
COc1ccc(OCC(O)CNS(=O)(=O)c2ccc(C)cc2)cc1 (centres undefined)	none
COc1ccc(S(=O)(=O)Nc2c(O)ccc3ccccc23)cc1OC	MCF10A rerep 16.4µM (no result: Gal4-VP16 FLuc, BCR signal inh, RORgamma inh)
CCOC(=O)N1CCN(C(=S)NC(=O)C23CC4CC(CC(C4)C2)C3)CC1	Gal4-VP16 FLuc inconclusive, RORgamma inh 3.5µM
COc1cccc(NC(=O)CSc2nc3c([nH]c4ccccc43)c(=O)n2C)c1	MCF10A rerep inconclusive
O=C(NNC(=S)NC(=O)c1ccccc1[N+](=O)[O-])c1ccccc1	BCR signal inh inconclusive

Screening data as filed in PubChem.
